Data published in paper PMC3218832.

Columns and labels:
Experiment in all cases: protein binding microarray; high values mean tight binding
Settings in all cases: dsDNA, one strand shown
[1] = biological target: RELARELA (p65 homodimer) (Homo sapiens, UniProt Q04206 1-307)
[2] = biological target: p50p50 homodimer (Homo sapiens, UniProt P19838 7-356)
[3] = biological target: T1, p52p52 homodimer (Homo sapiens, UniProt Q00653 4-332)
T1 sequence: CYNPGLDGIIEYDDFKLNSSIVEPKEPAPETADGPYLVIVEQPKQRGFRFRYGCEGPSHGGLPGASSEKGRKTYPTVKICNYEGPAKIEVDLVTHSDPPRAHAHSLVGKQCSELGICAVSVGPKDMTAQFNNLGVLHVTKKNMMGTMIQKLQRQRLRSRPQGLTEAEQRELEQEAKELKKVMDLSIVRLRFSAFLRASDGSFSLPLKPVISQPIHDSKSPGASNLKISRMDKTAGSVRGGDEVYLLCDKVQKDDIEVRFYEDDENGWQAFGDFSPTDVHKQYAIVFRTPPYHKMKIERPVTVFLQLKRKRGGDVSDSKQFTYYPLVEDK

[4] = biological target: RELA (p65) subunit of heterodimer;p50 subunit (Homo sapiens;Homo sapiens, UniProt Q04206;P19838 1-307;7-356)
Chain of RELA (p65) subunit of heterodimer;p50 subunit (Q04206 1-307, chain 1 of 2): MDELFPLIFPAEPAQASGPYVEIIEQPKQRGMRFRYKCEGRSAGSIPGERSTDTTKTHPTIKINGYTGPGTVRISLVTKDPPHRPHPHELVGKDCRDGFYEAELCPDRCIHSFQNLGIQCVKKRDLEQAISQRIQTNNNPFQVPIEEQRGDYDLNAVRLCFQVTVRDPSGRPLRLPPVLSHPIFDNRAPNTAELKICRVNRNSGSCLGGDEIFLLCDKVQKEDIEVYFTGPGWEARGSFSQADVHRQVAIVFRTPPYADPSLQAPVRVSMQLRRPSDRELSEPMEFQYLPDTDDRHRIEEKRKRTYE
Chain of RELA (p65) subunit of heterodimer;p50 subunit (P19838 7-356, chain 2 of 2): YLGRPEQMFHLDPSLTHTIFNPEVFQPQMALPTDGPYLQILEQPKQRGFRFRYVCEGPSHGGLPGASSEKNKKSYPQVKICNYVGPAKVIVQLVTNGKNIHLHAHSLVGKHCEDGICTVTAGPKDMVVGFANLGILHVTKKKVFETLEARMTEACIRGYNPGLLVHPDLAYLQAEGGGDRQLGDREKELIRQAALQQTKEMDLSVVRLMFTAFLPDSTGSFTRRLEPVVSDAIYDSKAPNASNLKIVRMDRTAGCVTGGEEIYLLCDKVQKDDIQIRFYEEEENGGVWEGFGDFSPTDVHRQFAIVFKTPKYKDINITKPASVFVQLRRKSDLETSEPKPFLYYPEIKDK

[5] = biological target: RELA (p65) subunit of heterodimer;p52 subunit (Homo sapiens;Homo sapiens, UniProt Q04206;Q00653 1-307;4-332)
[6] = biological target: RELB subunit;p50 subunit (Homo sapiens;Homo sapiens, UniProt Q01201;P19838 120-401;7-356)
[7] = biological target: T2, RELB subunit;p52 subunit (Homo sapiens;Homo sapiens, UniProt Q01201;Q00653 120-401;4-332)
T2 sequence 1: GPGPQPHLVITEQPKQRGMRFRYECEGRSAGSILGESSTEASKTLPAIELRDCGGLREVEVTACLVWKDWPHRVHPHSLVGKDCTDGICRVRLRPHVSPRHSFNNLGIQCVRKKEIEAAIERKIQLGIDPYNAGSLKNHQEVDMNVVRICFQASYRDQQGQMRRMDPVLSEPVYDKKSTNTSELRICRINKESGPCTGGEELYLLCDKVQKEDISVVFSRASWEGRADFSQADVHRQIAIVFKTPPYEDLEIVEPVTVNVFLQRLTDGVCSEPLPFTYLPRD
T2 sequence 2: T1 sequence

[8] = biological target: C-Rel subunit;p50 subunit (Homo sapiens;Homo sapiens, UniProt Q04864;P19838 1-285;7-356)
[9] = biological target: T3, C-Rel subunit;p52 subunit (Homo sapiens;Homo sapiens, UniProt Q04864;Q00653 1-285;4-332)
T3 sequence 1: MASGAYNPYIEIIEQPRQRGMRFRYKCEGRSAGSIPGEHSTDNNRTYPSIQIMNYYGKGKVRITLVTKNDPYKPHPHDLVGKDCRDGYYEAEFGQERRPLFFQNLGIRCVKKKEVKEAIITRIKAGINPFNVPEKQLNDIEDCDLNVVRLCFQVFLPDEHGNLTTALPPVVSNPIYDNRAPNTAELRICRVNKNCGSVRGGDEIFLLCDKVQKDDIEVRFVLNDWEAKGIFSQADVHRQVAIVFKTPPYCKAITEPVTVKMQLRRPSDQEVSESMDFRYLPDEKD
T3 sequence 2: T1 sequence

Chain of p50p50 homodimer (P19838 7-356): as the sequence (P19838 7-356, chain 2 of 2) above
Chain of RELARELA (p65 homodimer) (Q04206 1-307): as the sequence (Q04206 1-307, chain 1 of 2) above

Row | Sequence | binding signal [1] | binding signal [2] | binding signal [3] | binding signal [4] | binding signal [5] | binding signal [6] | binding signal [7] | binding signal [8] | binding signal [9]
1 | CGGAGAGTCCT | 1 z-score | -1.2 z-score | -0.591 z-score | -0.159 z-score | -0.629 z-score | -0.808 z-score | -0.743 z-score | -0.482 z-score | -0.448 z-score
2 | GAGATTACCCT | 0.00649 z-score | 0.801 z-score | 0.46 z-score | 0.604 z-score | 0.372 z-score | 0.519 z-score | 0.477 z-score | 0.426 z-score | 0.377 z-score
3 | GAATAAGTCCC | 0.563 z-score | 1.13 z-score | 0.974 z-score | 1.43 z-score | 0.993 z-score | 1.38 z-score | 1.13 z-score | 1.03 z-score | 0.676 z-score
4 | CAAGTATTCCT | -0.0829 z-score | -1.19 z-score | -0.607 z-score | -0.839 z-score | -0.737 z-score | -0.975 z-score | -0.645 z-score | -0.507 z-score | -0.822 z-score
5 | AGGTACATCCT | -0.603 z-score | -0.00392 z-score | 0.047 z-score | -0.495 z-score | -0.249 z-score | -0.147 z-score | -0.293 z-score | -0.674 z-score | -0.415 z-score
6 | AAGTTGATCCC | -0.64 z-score | -0.815 z-score | -0.6 z-score | -0.903 z-score | -0.719 z-score | -0.688 z-score | -0.621 z-score | -1.07 z-score | -0.615 z-score
7 | GGGTGTTTCCT | 1.42 z-score | 0.575 z-score | 1.06 z-score | 0.736 z-score | 0.987 z-score | 0.102 z-score | 1.16 z-score | 0.695 z-score | 1.43 z-score
8 | CGAAAAATCCT | 0.627 z-score | -0.702 z-score | -0.361 z-score | -0.584 z-score | -0.435 z-score | -0.775 z-score | -0.584 z-score | -0.32 z-score | -0.29 z-score
9 | CAGTACGCCCT | -0.311 z-score | -1.79 z-score | -0.678 z-score | -0.914 z-score | -0.662 z-score | -0.89 z-score | -0.84 z-score | -1.25 z-score | -0.761 z-score
10 | GGAGTCGTCCT | -0.136 z-score | -1.28 z-score | -0.582 z-score | -0.993 z-score | -0.875 z-score | -1.03 z-score | -0.714 z-score | -1.4 z-score | -0.812 z-score
11 | GGGAGTGTCCT | 0.931 z-score | -0.152 z-score | 0.385 z-score | 0.0362 z-score | 0.309 z-score | -0.212 z-score | 0.00999 z-score | -0.0276 z-score | 0.382 z-score
12 | GAAAAATTCCT | 1.78 z-score | -0.0646 z-score | -0.212 z-score | 0.245 z-score | 0.117 z-score | -0.659 z-score | -0.236 z-score | 0.538 z-score | 0.319 z-score
13 | GAAGATTTCCT | 0.421 z-score | -0.715 z-score | -0.513 z-score | -0.241 z-score | -0.568 z-score | -0.764 z-score | -0.77 z-score | -0.169 z-score | -0.383 z-score
14 | CAAAGTACCCC | 0.144 z-score | 0.83 z-score | 0.509 z-score | 0.648 z-score | 0.795 z-score | 1.07 z-score | 1.19 z-score | 0.721 z-score | 0.588 z-score
15 | AGGTGGTCCCT | -0.0291 z-score | 0.913 z-score | 0.63 z-score | 0.18 z-score | 0.558 z-score | 0.666 z-score | 0.659 z-score | 0.227 z-score | 0.391 z-score
